Values joined by “and” are separate entries in the source; they are usually repeats but may differ in a detail not shown here. Equal values may be shown once. Unmarked numbers belong to inactive results. Records with an inconclusive call do not appear. Active and inactive are the calls of the source. Unless noted, calls come from the whole dose curve; as a rule, active = well fitted curve in the direction sought with a large enough effect; inconclusive = small, poorly fitted or top-dose-only effect, or another doubt; inactive = no such curve, though single readings can be large; an effect the other way counts as inactive or inconclusive.

The nature of experiment [1]: qHTS assay for small molecule agonists of the antioxidant response element (ARE) signaling pathway (AID 651741; active = well fitted activation curve with a large enough effect in the signal ratio; the % refers to the signal ratio; note: potency is the fitted concentration of half-maximal effect; for activation: % of control where 0% means no effect). In a few lines:
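Compounds in DMSO are pinned onto HepG2 ARE-bla cells (2,000/well) that were preincubated 5 h; plates stay 16 h at 37 C, then beta-lactamase activity is detected with LiveBLAzer B/G substrate by fluorescence.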
Background: In qHTS, concentration-response curves come from the screen itself.

Experiment [2] can be described thus: qHTS assay for small molecule activators of the p53 signaling pathway (AID 651743; active = well fitted activation curve with a large enough effect in the signal ratio, not every such curve was filed as active; the % refers to the signal ratio; note: potency is the fitted concentration of half-maximal effect; for activation: series mostly up to about 92 µM; % of control where 0% means no effect). The conditions noted are these: HCT-116 p53RE-bla, beta-lactamase FRET ratio, 16 h; activation: stronger effect = higher value. The procedure, abridged:
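Cell-based beta-lactamase reporter (p53 response elements, HCT-116 background). After a 5-hour preincubation, cells received compound for 16 hours at 37 C; substrate development ran 2 hours at room temperature.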

The nature of experiment [3]: qHTS assay for environmental chemicals that activate the Aryl hydrocarbon Receptor (AhR) signaling pathway (AID 651777). For activation: % of control where 0% means no effect. Note: nearly all actives have a fitted effect of over 15% in size. Note: potency is the fitted concentration of half-maximal effect. The conditions noted are these: 1A2-DRE human hepatoma cells, luciferase, 24 h; activation: stronger effect = higher value. In a few lines:
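AhR activation is scored as a rise in luciferase from a stable DRE–CYP1A2 promoter construct in human hepatoma cells. Treatment lasts 24 hr at 37 C; detection uses One-Glo after 30 min at room temperature.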

Experiment [4] concerns the target Peroxisome proliferator-activated receptor alpha (Homo sapiens) (UniProt Q07869). Nature of the experiment: qHTS assay for small molecule agonists of the peroxisome proliferator-activated receptor alpha (PPARalpha) signaling pathway (AID 651778). For max response: % of control where 0% means no effect. Note: potency is the fitted concentration of half-maximal effect. Particulars: PathHunter PPARalpha complementation, chemiluminescence, 6 h; max response: stronger effect = higher value. In a few lines:
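Cells plated at 2,000/well and held overnight at 37 C, 5% CO2, then compound added by pin tool for 6 hr; after PathHunter detection reagent and 60 min at room temperature, chemiluminescence from enzyme complementation was read.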

A short description of experiment [5]: Cell Proliferation Assay against the TMD8 Cell Line (Caspase readout at 8 hrs) (AID 651713).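 Note: 0% = DMSO and 100% = 9.2 µM bortezomib caspase signal.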 The procedure, abridged: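 TMD8 cells in RPMI plus 5% FBS were treated with compound for 8 h at 37C. Caspase 3/7 activation was read by Caspase-Glo luminescence. Percent activity was scaled from DMSO (0%) to 9.2 uM bortezomib final (100%).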
A short description of experiment [6]: qHTS assay for small molecule activators of the nuclear factor-kappa B (NF-kB) signaling pathway (AID 651749; active = well fitted activation curve with a large enough effect in the signal ratio; the % refers to the signal ratio; note: series mostly up to about 77 µM; % of control where 0% means no effect). Particulars: NF-kB-bla ME-180 cells, beta-lactamase FRET ratio, 16 h; stronger effect = higher value. In a few lines: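 Screening used 2,000 ME-180 reporter cells per well exposed to pinned compound (23 nL) or DMSO; after 16 hr at 37C, beta-lactamase expression under NF-kB control was assessed through FRET.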

In experiment [7] the target is Tumor necrosis factor (Homo sapiens) (UniProt P01375). The experiment is described as follows: qHTS assay to identify small molecules that stimulate Tumor Necrosis Factor-alpha (TNF-alpha) secretion (AID 651757; active = well fitted curve in the direction sought with a large enough effect in the signal ratio; the % refers to the signal ratio; note: potency is the fitted concentration of half-maximal effect). The procedure, abridged:
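THP-1 cells (3000/well) exposed to compounds 17 hrs at 37 C. Secreted TNF-alpha detected by HTRF with cryptate- and XL665-labeled anti-TNF-alpha antibodies after 3 hr at room temperature.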

The nature of experiment [8]: qHTS assay to identify small molecules that stimulate interleukin-8 (IL-8) secretion (AID 651758; active = well fitted activation curve with a large enough effect in the signal ratio; the % refers to the signal ratio; note: potency is the fitted concentration of half-maximal effect; for activation: 0% is about no effect). In a few lines: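 THP-1, 2000 cells/well; cpd 16 h, 37 C; add cryptate + XL665 anti-IL-8 Abs; RT 1-3 h; TR-FRET read.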
A short description of experiment [9]: qHTS assay for small molecule disruptors of the mitochondrial membrane potential - 1 hr assay (AID 651754; calls by dose curve; note: nearly all actives have a fitted effect of over 35% in size; note: potency is the fitted concentration of half-maximal effect). The procedure, abridged: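 HepG2 cells, attached overnight, were exposed to compound for 1 hr at 37C, then stained 30 min with a potentiometric dye. Ratio of red aggregate (590nm) to green monomer (535nm) fluorescence reports membrane potential; collapse shifts signal toward green.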

Experiment [10] can be described thus: qHTS assay for small molecule disruptors of the mitochondrial membrane potential - 5 hr assay (AID 651755; calls by dose curve; note: potency is the fitted concentration of half-maximal effect; nearly all actives have a fitted effect of over 40% in size). The conditions noted are these: JC-1-type ratio dye. In a few lines: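 HepG2 cells, attached overnight at 37C, were exposed to compound or DMSO for 5 hr at 37C, 5% CO2. Mito-MPS dye was then added for 30 min, and fluorescence read at 490/535 nm (monomers) and 540/590 nm (aggregates).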

Chain of Tumor necrosis factor (Homo sapiens) (P01375 whole entry, looked up): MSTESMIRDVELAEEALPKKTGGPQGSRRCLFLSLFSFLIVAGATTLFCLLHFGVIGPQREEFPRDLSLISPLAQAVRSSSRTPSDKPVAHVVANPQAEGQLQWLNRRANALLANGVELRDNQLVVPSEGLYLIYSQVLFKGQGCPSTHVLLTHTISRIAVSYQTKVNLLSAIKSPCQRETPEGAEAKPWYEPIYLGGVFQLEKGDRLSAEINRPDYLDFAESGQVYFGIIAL
Chain of Peroxisome proliferator-activated receptor alpha (Homo sapiens) (Q07869 whole entry, looked up): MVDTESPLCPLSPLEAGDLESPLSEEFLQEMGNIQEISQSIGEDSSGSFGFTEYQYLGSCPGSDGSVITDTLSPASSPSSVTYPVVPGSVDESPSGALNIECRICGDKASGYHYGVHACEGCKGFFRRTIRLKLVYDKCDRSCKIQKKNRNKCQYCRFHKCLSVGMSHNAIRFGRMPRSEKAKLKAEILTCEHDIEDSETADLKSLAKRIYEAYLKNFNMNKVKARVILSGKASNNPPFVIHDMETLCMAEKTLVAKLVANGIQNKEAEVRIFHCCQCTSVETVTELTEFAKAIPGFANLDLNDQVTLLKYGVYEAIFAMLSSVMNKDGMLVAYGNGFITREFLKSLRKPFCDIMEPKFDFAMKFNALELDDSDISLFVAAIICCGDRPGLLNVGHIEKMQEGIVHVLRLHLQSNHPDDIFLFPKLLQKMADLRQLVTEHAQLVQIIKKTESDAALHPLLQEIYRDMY

For the compound `COP(=S)(OC)Oc1ccc(Sc2ccc(OP(=S)(OC)OC)cc2)cc1`, in [1], the Potency is 61.1 µM (active). Moreover, the results for the activation in experiment [2] and in experiment [3] were 9.51% and 6.46%, respectively. Besides, in [4], the max response was 7.57%.
Consider `Nc1c2ccccc2nc2ccccc12`, for which the Potency in [3] is 31.6 µM (active).
With `O=C(O)c1nn(Cc2ccc(Cl)cc2Cl)c2ccccc12`, the outcome in [5] was inactive.
`CCNc1nc(Cl)nc(NCC)n1`: in [1], the Potency result is “inactive”. Also, the activation in experiment [2] was 1.85%; in experiment [3], -1.55%. Further, the max response in experiment [4] is -1.73%.
Take `COP(=O)(OC)OC=C(Cl)Cl`: the Potency is 37.6 µM (active) and 42.2 µM (active) and 30.6 µM (active) in experiment [1]; 21.1 µM (active) and 66.8 µM (active) in experiment [8]. The activation was 1.84% and 0.182% in experiment [6]; 2.56% [middle of 4 runs] in experiment [3]. For the same compound, in experiment [7], the Potency result was “inactive”. Further, the max response in experiment [4] was -1.1% [middle of 4 runs].
`CCC(=O)O[C@H]1CC[C@H]2[C@@H]3CCC4=CC(=O)CC[C@]4(C)[C@H]3CC[C@]12C`: the Potency result in experiment [1] is “inactive”. Further, the activation is -1.29% in experiment [2], -1.92% in [6] and -0.665% in [3]. The max response in experiment [4] is -1.43%.
Consider `CCCCCCCCC(=O)NCc1ccc(O)c(OC)c1`, for which the activation in experiment [6] was -0.791%. Besides, the max response in experiment [4] was 1.45%.
With `Oc1c(Br)cc(Br)cc1Br`, the Potency in experiment [1] is 42.2 µM (active); in experiment [4], 39.8 µM (active) and 35.5 µM (active). The activation in [6] is -2.42% and -0.471%; in [3], 1.96% and 1.41%. In addition, the Potency entry in [7] was “inactive”.
As to `O=C(CCl)c1ccc(Cl)cc1Cl`, the activation is -1.69% in [6] and 0.547% in experiment [3]. The Potency entry in experiment [7] is “inactive”. Also, the Potency in [8] was 3.76 µM (active). The max response in experiment [4] was -0.884%.
Take `Oc1ccc(Cl)cc1Sc1cc(Cl)ccc1O`: the Potency is 29.8 µM (active) in experiment [1], 28.2 µM (active) in [2], 8.41 µM (active) in [9] and 7.5 µM (active) in experiment [10].
In the case of `N#Cc1nn(-c2c(Cl)cc(C(F)(F)F)cc2Cl)c(N)c1S(=O)C(F)(F)F` (stereo not given), the Potency in experiment [1] is 61.1 µM (active). In addition, the activation in [3] is 2.36%. For the same compound, the max response in [4] is -0.478%.
`O=c1n(Cl)c(=O)n(Cl)c(=O)n1Cl`: the activation in experiment [2] is -4.94%; in experiment [6], -1.25%; in [3], 0.752%. Also, the max response in [4] was -0.0703%.
Consider `CCCCCCCCCCCC[N+](C)(C)CCOc1ccccc1`, for which the activation is 13.3% in experiment [2] and -2.77% in experiment [3]. In addition, the Potency result in experiment [7] and in experiment [8] was “inactive” throughout. Also, the max response in experiment [4] was -0.963%.
As to `CCCCCCCCCCCCCCCC[n+]1ccccc1`, in experiment [1], the Potency is 10.6 µM (active).
Consider `CC[n+]1c(-c2ccccc2)c2cc(N)ccc2c2ccc(N)cc21`, for which the Potency in experiment [1] was 33.5 µM (active); in experiment [2], 8.91 µM (active); in experiment [10], 11.9 µM (active); in experiment [7] it was 37.6 µM (active). Also, in experiment [3], the activation was 11.3%. Also, the max response in experiment [4] is -2.33%.
Take `CCOP(=S)(OCC)O/N=C(\C#N)c1ccccc1`: the activation in experiment [6] is 0.361%; in experiment [3] it was 9.33%. Further, the max response in experiment [4] was -3.05%.
With `C[C@H]1C(=O)O[C@@H]2CCN3CC=C(COC(=O)[C@](C)(O)[C@]1(C)O)[C@H]23`, the Potency result in experiment [1] was “inactive”. The activation was 0.569% in [6] and -2.28% in [3]. Moreover, the max response in experiment [4] was 0.361%.
On to `CNC(=O)Oc1cccc2ccccc12`, for which the Potency in experiment [1] was 33.5 µM (active) and 17.2 µM (active); in experiment [3], 39.8 µM (active) and 35.5 µM (active). Besides, the activation is 1.34% in experiment [2]; 0.189% and -3.62% in experiment [6]. Besides, the Potency entry in experiment [7] and in experiment [8] was “inactive” in each case. In addition, the max response in experiment [4] was -0.498% and -1.3%.
Turning to `NC(N)=NC(=O)c1nc(Cl)c(N)nc1N`, the Potency in experiment [1] is 42.2 µM (active).
With `O=C(NC(=O)c1c(F)cccc1F)Nc1cc(Cl)c(OC(F)(F)C(F)C(F)(F)F)cc1Cl` (stereo not given), the Potency in experiment [1] was 19.3 µM (active). The activation in [2] was 4.35%; in [6], 1.78%; in experiment [3], 0.163%. Moreover, in experiment [4], the max response is 14.7%.
For the compound `Cc1ccc(N=CN(C)C=Nc2ccc(C)cc2C)c(C)c1`, in experiment [1], the Potency was 24.3 µM (active). Also, the activation in [2] was 15.6%.
As for `C=CCOC(Cn1ccnc1)c1ccc(Cl)cc1Cl` (stereo not given), the activation in [2] was 19.4% and 4.84%; in [3], 11.9% and 13.2%. In addition, in experiment [4], the max response is -1.42% and 0.577%.
In the case of `Oc1ccc(Cl)cc1Cc1cc(Cl)ccc1O`, the Potency in experiment [1] is 18.8 µM (active); in [9], 10.6 µM (active); in experiment [10], 11.9 µM (active). Further, the activation in experiment [6] is 2.23%. In experiment [4], the max response was 4.36%.
On to `CN(C)C(=S)SC(=S)N(C)C`, for which the Potency in experiment [1] is 24.3 µM (active).
Turning to `CN(C)C(=S)SSC(=S)N(C)C`, the Potency result in experiment [1], in experiment [9] and in experiment [7] was “inactive” each time. Also, the activation in [2] is 2.15% and 1.76%; in experiment [6] it was -1.21%; in [3], 8.11% and 11.6%. In addition, the Potency in experiment [10] is 23.7 µM (active). Moreover, in [4], the max response was -9.79% and -7.98%.
